Measured values: PubChem BioAssay (EPA / NIEHS)
Records with an inconclusive call do not appear. The source made the active and inactive calls. The calls were made as follows, unless noted: active = hit-call score of the fitted dose curve at least 0.9, where 1 is the maximum; inconclusive = response in the unintended direction; inactive = score below 0.9.

Experiments:
[1] = target: Bile acid receptor (Homo sapiens) (UniProt Q96RI1); assay: ATG_FXR_TRANS: Attagene TRANS-FACTORIAL HepG2 Assay for Farnesoid X Receptor (FXR) (AID 2282979); settings: HepG2 Attagene TRANS FXR-GAL4 reporter transcription;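 also: hits raise reporter mRNA above DMSO so AC50 marks FXR activation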
Sequence of Bile acid receptor (Homo sapiens) (Q96RI1 whole entry, looked up, the tested form may be a part): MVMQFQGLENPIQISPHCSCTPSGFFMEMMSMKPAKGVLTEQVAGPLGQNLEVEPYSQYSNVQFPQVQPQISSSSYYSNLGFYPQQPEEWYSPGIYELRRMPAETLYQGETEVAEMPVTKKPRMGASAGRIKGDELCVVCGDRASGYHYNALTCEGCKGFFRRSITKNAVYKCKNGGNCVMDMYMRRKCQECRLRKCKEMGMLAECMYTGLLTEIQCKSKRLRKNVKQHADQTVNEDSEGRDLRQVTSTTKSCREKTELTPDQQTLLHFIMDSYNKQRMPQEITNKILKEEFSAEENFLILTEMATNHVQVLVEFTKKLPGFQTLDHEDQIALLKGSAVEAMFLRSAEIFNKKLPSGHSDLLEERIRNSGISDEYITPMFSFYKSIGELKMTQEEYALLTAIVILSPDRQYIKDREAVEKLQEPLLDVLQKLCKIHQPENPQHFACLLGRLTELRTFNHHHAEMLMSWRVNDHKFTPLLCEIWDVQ
Procedure, shortened: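 Read-out: fluorescent reporter transcripts quantified by capillary electrophoresis after RT-PCR of total RNA. Source cells were HepG2 transiently carrying chimeric NR-GAL4 plus GAL4-UAS reporter units, dosed 24 h. Activity fitted upward relative to DMSO baseline.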

[2] = target: Transcriptional activator Myb (Homo sapiens) (UniProt P10242); assay: ATG_Myb_CIS: Attagene CIS-FACTORIAL HepG2 Assay for human Myeloblastosis (Myb) Proto-Oncogene Transcription Factor (AID 2282986; active = hit-call score of the fitted dose curve at least 0.9, where 1 is the maximum; inactive = score below 0.9); settings: HepG2 Attagene CIS-FACTORIAL Myb reporter transcription; actives raise or lower the signal
Sequence of Transcriptional activator Myb (Homo sapiens) (P10242 whole entry, looked up): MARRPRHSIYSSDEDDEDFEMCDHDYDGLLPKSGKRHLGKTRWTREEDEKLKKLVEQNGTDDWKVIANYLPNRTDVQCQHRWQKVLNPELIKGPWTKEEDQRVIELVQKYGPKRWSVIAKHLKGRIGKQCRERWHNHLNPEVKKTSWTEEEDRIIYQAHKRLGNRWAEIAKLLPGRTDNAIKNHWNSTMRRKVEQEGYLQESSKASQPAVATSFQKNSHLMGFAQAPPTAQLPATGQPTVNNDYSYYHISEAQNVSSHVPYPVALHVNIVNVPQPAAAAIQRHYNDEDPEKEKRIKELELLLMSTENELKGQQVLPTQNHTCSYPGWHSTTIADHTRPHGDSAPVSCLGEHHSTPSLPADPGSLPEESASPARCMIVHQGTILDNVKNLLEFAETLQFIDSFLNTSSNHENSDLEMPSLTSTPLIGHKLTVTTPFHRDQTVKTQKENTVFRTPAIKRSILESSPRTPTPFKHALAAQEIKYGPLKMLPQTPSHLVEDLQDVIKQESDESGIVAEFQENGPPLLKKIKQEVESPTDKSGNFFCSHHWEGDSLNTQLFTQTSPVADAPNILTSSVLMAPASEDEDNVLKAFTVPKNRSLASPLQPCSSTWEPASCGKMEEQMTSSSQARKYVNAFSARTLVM
Procedure, shortened: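 HepG2, transient MRTU transfection (cis-element promoters, endogenous TF activity), 24 h compound exposure. Readout: reporter mRNA via RT-PCR, 6-FAM labeling, HpaI digest, capillary electrophoresis. Gain/loss fit vs DMSO.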

[3] = target: Nuclear respiratory factor 1 (Homo sapiens) (UniProt Q16656); assay: ATG_NRF1_CIS: Attagene CIS-FACTORIAL HepG2 Assay for human Nuclear Respiratory Factor 1 (NRF1) Orphan Gene (AID 2282987; active = hit-call score of the fitted dose curve at least 0.9, where 1 is the maximum; inactive = score below 0.9); settings: HepG2 NRF1 cis-element reporter, Attagene multiplex; actives raise or lower the signal
Sequence of Nuclear respiratory factor 1 (Homo sapiens) (Q16656 whole entry, looked up): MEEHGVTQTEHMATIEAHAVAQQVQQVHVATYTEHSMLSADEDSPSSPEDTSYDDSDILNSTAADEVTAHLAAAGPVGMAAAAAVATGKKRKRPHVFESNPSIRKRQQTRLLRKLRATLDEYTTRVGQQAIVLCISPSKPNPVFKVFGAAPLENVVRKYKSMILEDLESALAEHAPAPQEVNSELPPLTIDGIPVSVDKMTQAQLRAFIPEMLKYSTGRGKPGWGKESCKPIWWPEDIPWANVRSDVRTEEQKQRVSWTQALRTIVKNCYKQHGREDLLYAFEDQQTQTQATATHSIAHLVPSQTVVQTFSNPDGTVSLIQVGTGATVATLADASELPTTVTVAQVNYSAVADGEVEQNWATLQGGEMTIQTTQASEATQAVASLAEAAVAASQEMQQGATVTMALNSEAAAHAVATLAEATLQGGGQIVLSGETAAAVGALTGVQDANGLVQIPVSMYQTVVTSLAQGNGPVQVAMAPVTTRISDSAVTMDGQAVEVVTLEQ
Procedure, shortened: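 Endogenous NRF1-driven reporter transcription measured in transiently transfected human HepG2 liver cells. Readout: reporter mRNA by RT-PCR and capillary electrophoresis with fluorescence detection, 24 h post-dosing. Gain or loss of signal fitted relative to DMSO baseline.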

[4] = ATG_NFI_CIS: Attagene CIS-FACTORIAL HepG2 Assay for human Nuclear Factor I (NFI) (AID 2282989; active = hit-call score of the fitted dose curve at least 0.9, where 1 is the maximum; inactive = score below 0.9); settings: HepG2 cis-regulatory reporter, NFI response element transcription; actives raise or lower the signal
Procedure, shortened: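 Transfected HepG2 liver cells, exposed 24 h, supplied total RNA for oligo(dT) reverse transcription and reporter-specific PCR. Labelled, HpaI-cut fragments were sized by capillary electrophoresis; DMSO set the baseline for bidirectional fitting.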

[5] = ATG_M_06_TRANS: Attagene TRANS-FACTORIAL HepG2 Assay for M06 Transcription Factor (Internal Marker) (AID 2282983); settings: HepG2 Attagene TRANS M06 internal marker reporter
Procedure, shortened: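 After a 24 h chemical treatment of transfected HepG2, RNA underwent DNase I treatment, reverse transcription and reporter-specific PCR; labelled, HpaI-digested products were sized by capillary electrophoresis. Signal increase relative to DMSO defined activity.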

[6] = target: Hepatocyte nuclear factor 4-alpha (Homo sapiens) (UniProt P41235); assay: ATG_HNF4a_TRANS: Attagene TRANS-FACTORIAL HepG2 Assay for human Hepatocyte Nuclear Factor 4 alpha (HNF4a) (AID 2282982); settings: HepG2 HNF4a transactivation reporter, mRNA readout
Sequence of Hepatocyte nuclear factor 4-alpha (Homo sapiens) (P41235 whole entry, looked up, the tested form may be a part): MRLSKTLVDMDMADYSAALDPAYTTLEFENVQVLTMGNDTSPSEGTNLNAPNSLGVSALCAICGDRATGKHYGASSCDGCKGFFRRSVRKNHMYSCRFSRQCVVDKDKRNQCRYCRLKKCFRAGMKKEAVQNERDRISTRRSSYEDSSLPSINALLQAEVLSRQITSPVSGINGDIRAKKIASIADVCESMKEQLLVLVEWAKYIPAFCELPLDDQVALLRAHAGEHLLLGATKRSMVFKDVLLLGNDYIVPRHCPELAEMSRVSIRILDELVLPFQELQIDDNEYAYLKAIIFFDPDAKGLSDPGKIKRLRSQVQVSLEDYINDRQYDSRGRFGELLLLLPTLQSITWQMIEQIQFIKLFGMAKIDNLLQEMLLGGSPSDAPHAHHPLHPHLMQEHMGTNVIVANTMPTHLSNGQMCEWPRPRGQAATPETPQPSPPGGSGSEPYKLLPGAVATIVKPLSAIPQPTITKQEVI
Procedure, shortened: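 Gain-of-signal mRNA induction, relative to DMSO vehicle, was read after 24 h compound treatment of HepG2 cells bearing transfected GAL4-UAS reporters. Detection used RT-PCR, 6-FAM primer extension and capillary electrophoresis.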

[7] = ATG_M_32_TRANS: Attagene TRANS-FACTORIAL HepG2 Assay for M32 Transcription Factor (Internal Marker) (AID 2282984); settings: HepG2 Attagene TRANS M32 internal marker reporter;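 also: transcript level of a background control reporter unit measured by RT-PCR and capillary electrophoresis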
Procedure, shortened: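 Capillary electrophoresis of 6-FAM-labelled reporter fragments gives the signal; data fitted for gain over DMSO negative control. Source: HepG2 cells bearing transient multiple reporter transcription units, 24 h exposure.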

[8] = target: Nuclear receptor subfamily 4 group A member 2 (Homo sapiens) (UniProt P43354); assay: ATG_NURR1_TRANS: Attagene TRANS-FACTORIAL HepG2 Assay for human Nuclear Receptor Related Protein 1 (NURR1) (AID 2282985); settings: HepG2 Attagene TRANS reporter, mRNA readout
Sequence of Nuclear receptor subfamily 4 group A member 2 (Homo sapiens) (P43354 whole entry, looked up): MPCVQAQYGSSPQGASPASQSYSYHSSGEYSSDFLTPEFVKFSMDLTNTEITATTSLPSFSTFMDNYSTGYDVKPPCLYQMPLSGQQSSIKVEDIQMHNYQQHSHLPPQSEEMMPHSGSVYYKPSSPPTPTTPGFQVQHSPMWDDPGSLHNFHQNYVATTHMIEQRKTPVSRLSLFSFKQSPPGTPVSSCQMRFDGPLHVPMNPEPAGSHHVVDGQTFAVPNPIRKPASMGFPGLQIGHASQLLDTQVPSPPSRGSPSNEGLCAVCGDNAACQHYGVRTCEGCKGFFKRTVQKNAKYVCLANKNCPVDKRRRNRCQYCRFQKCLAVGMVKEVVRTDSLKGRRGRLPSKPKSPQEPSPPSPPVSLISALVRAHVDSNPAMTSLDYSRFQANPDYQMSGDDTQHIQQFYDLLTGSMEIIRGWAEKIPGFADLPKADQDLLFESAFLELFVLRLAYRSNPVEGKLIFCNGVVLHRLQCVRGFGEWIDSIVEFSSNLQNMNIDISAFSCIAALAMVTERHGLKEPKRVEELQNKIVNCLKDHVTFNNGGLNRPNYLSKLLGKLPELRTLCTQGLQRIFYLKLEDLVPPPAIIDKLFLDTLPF
Procedure, shortened: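 HepG2 / transient MRTU transfection / 24 h compound exposure / RT-PCR + CE fluorescence of reporter mRNA / gain-of-signal vs DMSO.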

[9] = target: Oxysterols receptor LXR-alpha (Homo sapiens) (UniProt Q13133); assay: ATG_LXRa_TRANS: Attagene TRANS-FACTORIAL HepG2 Assay for human Liver X Receptor alpha (LXRa) (AID 2282980); settings: HepG2 Attagene TRANS reporter, LXRa transactivation
Sequence of Oxysterols receptor LXR-alpha (Homo sapiens) (Q13133 whole entry, looked up, the tested form may be a part): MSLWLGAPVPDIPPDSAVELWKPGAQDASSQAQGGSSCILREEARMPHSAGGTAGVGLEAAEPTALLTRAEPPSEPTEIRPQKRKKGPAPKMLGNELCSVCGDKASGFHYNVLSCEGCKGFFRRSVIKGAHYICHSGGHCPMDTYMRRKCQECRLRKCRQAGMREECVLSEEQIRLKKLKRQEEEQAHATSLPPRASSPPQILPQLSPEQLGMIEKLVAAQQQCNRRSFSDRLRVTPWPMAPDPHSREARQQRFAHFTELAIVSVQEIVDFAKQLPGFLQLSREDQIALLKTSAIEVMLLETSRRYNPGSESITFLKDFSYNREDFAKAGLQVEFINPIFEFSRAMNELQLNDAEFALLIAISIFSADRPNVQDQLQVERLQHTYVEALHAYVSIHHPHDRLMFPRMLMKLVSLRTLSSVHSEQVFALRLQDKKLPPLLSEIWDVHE
Procedure, shortened: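 Read-out: reporter transcript levels by RT-PCR plus capillary electrophoresis, fluorescence intensity. Transiently transfected HepG2, exogenous NR-GAL4 chimera, GAL4-UAS reporters; 24 h compound exposure. Activity = increase over DMSO negative control.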

[10] = target: Oxysterols receptor LXR-beta (Homo sapiens) (UniProt P55055); assay: ATG_LXRb_TRANS: Attagene TRANS-FACTORIAL HepG2 Assay for human Liver X Receptor beta (LXRb) (AID 2282981); settings: HepG2 Attagene TRANS GAL4-LXRb reporter, mRNA
Sequence of Oxysterols receptor LXR-beta (Homo sapiens) (P55055 whole entry, looked up, the tested form may be a part): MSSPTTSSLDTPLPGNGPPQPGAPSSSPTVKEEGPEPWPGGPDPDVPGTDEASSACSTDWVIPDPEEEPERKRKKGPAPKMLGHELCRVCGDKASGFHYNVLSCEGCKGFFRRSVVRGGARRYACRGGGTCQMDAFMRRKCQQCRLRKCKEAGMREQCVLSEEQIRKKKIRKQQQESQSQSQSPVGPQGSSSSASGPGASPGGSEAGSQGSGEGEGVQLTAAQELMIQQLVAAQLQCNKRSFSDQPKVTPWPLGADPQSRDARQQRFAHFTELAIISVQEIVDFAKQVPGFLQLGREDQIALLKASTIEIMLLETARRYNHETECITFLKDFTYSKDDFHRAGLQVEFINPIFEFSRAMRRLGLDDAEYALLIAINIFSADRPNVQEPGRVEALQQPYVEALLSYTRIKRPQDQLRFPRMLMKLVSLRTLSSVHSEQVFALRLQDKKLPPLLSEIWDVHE
Procedure, shortened: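 Gain-of-signal mRNA reporter endpoint, DMSO as negative control. Transiently transfected HepG2 cells carrying the NR-Gal4 chimera and GAL4-UAS reporter units were treated 24 h; transcripts quantified by RT-PCR and capillary electrophoresis fluorescence.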

Cc1cc(C(F)(C(F)(F)F)C(F)(F)F)ccc1NC(=O)c1cccc(I)c1C(=O)NC(C)(C)CS(C)(=O)=O
outcome [1]: inactive | outcome [2]: inactive | outcome [3]: inactive | outcome [4]: inactive

C[C@H]1C(=O)O[C@@H]2CCN3CC=C(COC(=O)[C@](C)(O)[C@]1(C)O)[C@H]23
outcome [1]: inactive | outcome [5]: inactive | outcome [2]: inactive | outcome [3]: inactive | outcome [4]: inactive

CC(C)(COCC1CO1)COCC1CO1 (centres undefined)
outcome [1]: inactive | outcome [6]: inactive | outcome [7]: inactive | outcome [2]: inactive | outcome [3]: inactive | outcome [4]: inactive

CCOP(=S)(OCC)O/N=C(\C#N)c1ccccc1
outcome [1]: inactive | outcome [5]: inactive | outcome [2]: inactive | outcome [4]: inactive

C#CCOC(=O)/C=C(C)/C=C/CC(C)CCCC(C)C (centres undefined)
outcome [1]: inactive | outcome [5]: inactive | AC50 [8]: 16.6 µM (active) | outcome [2]: inactive | outcome [3]: inactive | outcome [4]: inactive

O=CCCl
outcome [9]: inactive | outcome [10]: inactive | outcome [6]: inactive | outcome [5]: inactive | outcome [7]: inactive | outcome [8]: inactive | AC50 [3]: 25.5 µM (active) | outcome [4]: inactive

O=C(O)COc1ccc(Cl)cc1
outcome [9]: inactive | outcome [10]: inactive | outcome [6]: inactive | outcome [5]: inactive | outcome [7]: inactive | outcome [2]: inactive | outcome [4]: inactive

BrCc1ccc(Br)cc1
outcome [1]: inactive | outcome [5]: inactive | outcome [8]: inactive | outcome [2]: inactive | outcome [3]: inactive | outcome [4]: inactive

Cc1cccc(OP(=O)(Oc2cccc(C)c2)Oc2cccc(C)c2)c1
outcome [1]: inactive | outcome [7]: inactive | outcome [8]: inactive | outcome [2]: inactive | outcome [3]: inactive | outcome [4]: inactive

ClCCCCl
outcome [1]: inactive | outcome [5]: inactive | outcome [7]: inactive | outcome [8]: inactive | outcome [2]: inactive | outcome [3]: inactive | outcome [4]: inactive

O=c1[nH]c2ccccc2n1C1CCN(CCCC(c2ccc(F)cc2)c2ccc(F)cc2)CC1
outcome [1]: inactive | outcome [5]: inactive | outcome [7]: inactive | outcome [8]: inactive | outcome [2]: inactive | outcome [4]: inactive

BrCC(Br)c1ccccc1 (centres undefined)
outcome [1]: inactive | outcome [5]: inactive | outcome [7]: inactive | outcome [8]: inactive | outcome [2]: inactive | outcome [3]: inactive | outcome [4]: inactive

CC(C)=CC1C(C(=O)OCc2cccc(Oc3ccccc3)c2)C1(C)C (centres undefined)
outcome [1]: inactive | outcome [7]: inactive | outcome [2]: inactive | outcome [3]: inactive | outcome [4]: inactive

Oc1ccc(Cc2ccc(O)cc2)cc1
outcome [9]: inactive | outcome [10]: inactive | outcome [6]: inactive | outcome [5]: inactive | outcome [7]: inactive | outcome [2]: inactive | outcome [4]: inactive

C=CC(=O)NC(C)(C)CC(C)=O
outcome [9]: inactive | outcome [10]: inactive | outcome [6]: inactive | outcome [5]: inactive | outcome [7]: inactive | outcome [2]: inactive | outcome [4]: inactive

CN(CCCC(O)c1cccnc1)N=O (centres undefined)
outcome [1]: inactive | outcome [6]: inactive | outcome [7]: inactive | outcome [8]: inactive | outcome [2]: inactive | outcome [4]: inactive

FC(F)OCC(F)(F)C(F)(F)F
outcome [1]: inactive | outcome [6]: inactive | outcome [5]: inactive | outcome [2]: inactive | outcome [3]: inactive | outcome [4]: inactive

CCCCCCCCCCCCCCC(Br)C(=O)O (centres undefined)
outcome [1]: inactive | outcome [7]: inactive | AC50 [8]: 26.4 µM (active) | AC50 [2]: 163 µM (active) | AC50 [3]: 168 µM (active) | outcome [4]: inactive

CC(=O)C(F)(F)C(F)(F)F
outcome [1]: inactive | outcome [6]: inactive | outcome [5]: inactive | outcome [2]: inactive | outcome [3]: inactive | outcome [4]: inactive

O=C(NC(=O)c1c(F)cccc1F)Nc1cc(Cl)c(Oc2ncc(C(F)(F)F)cc2Cl)c(Cl)c1
outcome [1]: inactive | outcome [5]: inactive | outcome [8]: inactive | outcome [2]: inactive | outcome [3]: inactive | outcome [4]: inactive

Cc1ccccc1OP(=O)(Oc1ccccc1)Oc1ccccc1
outcome [1]: inactive | outcome [7]: inactive | AC50 [8]: 25.2 µM (active) | outcome [2]: inactive | outcome [4]: inactive

ClCc1ccccc1CCl
outcome [9]: inactive | outcome [10]: inactive | outcome [6]: inactive | outcome [5]: inactive | outcome [7]: inactive | outcome [8]: inactive | outcome [3]: inactive | outcome [4]: inactive

CCCCN(CCCC)C(=S)[S-].CCCCN(CCCC)C(=S)[S-].[Ni+2]
outcome [9]: inactive | outcome [10]: inactive | outcome [6]: inactive | outcome [5]: inactive | outcome [7]: inactive | outcome [2]: inactive | outcome [4]: inactive

N#CCCC(Br)(C#N)CBr (centres undefined)
outcome [1]: inactive | outcome [7]: inactive | outcome [8]: inactive | outcome [2]: inactive | outcome [3]: inactive | AC50 [4]: 54.3 µM (active)

O=S1(=O)OC(c2cc(Br)c(O)c(Br)c2)(c2cc(Br)c(O)c(Br)c2)c2ccccc21
outcome [1]: inactive | outcome [5]: inactive | outcome [7]: inactive | outcome [8]: inactive | outcome [2]: inactive | outcome [3]: inactive | outcome [4]: inactive

CCCCC(CC)C(=O)Cl (centres undefined)
outcome [1]: inactive | outcome [6]: inactive | outcome [5]: inactive | outcome [2]: inactive | outcome [3]: inactive | outcome [4]: inactive

CN(N=O)c1ccc([N+](=O)[O-])cc1
outcome [1]: inactive | outcome [5]: inactive | outcome [7]: inactive | outcome [8]: inactive | outcome [2]: inactive | outcome [3]: inactive | outcome [4]: inactive

O=S1OC[C@@H]2[C@H](CO1)[C@]1(Cl)C(Cl)=C(Cl)[C@@]2(Cl)C1(Cl)Cl (some centres undefined)
outcome [1]: inactive | outcome [5]: inactive | outcome [2]: inactive | outcome [4]: inactive

Cc1ccc(OP(=O)(Oc2ccc(C)cc2C)Oc2ccc(C)cc2C)c(C)c1
outcome [1]: inactive | outcome [5]: inactive | outcome [7]: inactive | outcome [8]: inactive | outcome [2]: inactive | outcome [3]: inactive | outcome [4]: inactive

CC(c1ccccc1)(c1ccc(O)cc1)c1ccc(O)cc1
AC50 [1]: 12.5 µM (active) | outcome [5]: inactive | outcome [7]: inactive | AC50 [8]: 18.2 µM (active) | outcome [2]: inactive | outcome [3]: inactive | outcome [4]: inactive

CC(C)(c1ccc(O)c(-c2ccccc2)c1)c1ccc(O)c(-c2ccccc2)c1
outcome [1]: inactive | outcome [5]: inactive | outcome [7]: inactive | outcome [8]: inactive | outcome [2]: inactive | outcome [3]: inactive | outcome [4]: inactive

O=C(CCl)Nc1ccccc1
outcome [10]: inactive | outcome [6]: inactive | outcome [5]: inactive | outcome [7]: inactive | outcome [8]: inactive | AC50 [2]: 100 µM (active) | AC50 [3]: 35.2 µM (active) | AC50 [4]: 26.9 µM (active)

O=C(CCl)NCO
outcome [9]: inactive | outcome [10]: inactive | outcome [6]: inactive | outcome [7]: inactive | outcome [8]: inactive | outcome [2]: inactive | outcome [4]: inactive

BrCCCCBr
outcome [9]: inactive | outcome [10]: inactive | outcome [6]: inactive | outcome [5]: inactive | outcome [7]: inactive | outcome [3]: inactive | outcome [4]: inactive
